“And” between values parts separate entries of the source, which are not always exact repeats. Equal entries are not always repeated. Out of some 420,000 compounds screened, about 50,000 (12%) were called active. About 26% were inconclusive and are not listed. Calls come from the whole dose curve; as a rule, active = well fitted inhibition curve with a large enough effect; inconclusive = small, poorly fitted or top-dose-only effect; inactive = flat fitted curve, though single readings scatter. Shown is part of a subset that was picked to be rich in actives.
assay: qHTS for Inhibitors of human tyrosyl-DNA phosphodiesterase 1 (TDP1): qHTS in cells in presence of CPT; conditions: chicken DT40 Tdp1-/-;hTDP1 cells + 20 nM CPT, ATP luminescence, 48 h; series mostly up to 46.2 µM; activity change, negative = growth inhibition: at the top concentration; note: nearly all actives have a fitted effect of over 55% in size
Outline: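 Chicken DT40 Tdp1-/- cells complemented with human TDP1, 400 cells/well, exposed to compounds plus 20 nM camptothecin for at least 48 h at 37 C; viability read as ATP content by CellTiter-Glo luminescence.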
% is set by controls: 0 for no effect and ±100 for the full control effect; potency is the fitted concentration of half-maximal effect.

| Structure (SMILES) | activity change, negative = growth inhibition | Potency |
| --- | --- | --- |
| CCc1cccc(NC(=O)c2cnc(N3CCOCC3)c3ccccc23)c1 |  | 20.6 µM (active) |
| Cc1cc(-c2csc(N)n2)c(C)n1Cc1ccccc1 | -21.8% (inactive) |  |
| Cc1cc(C)cc(NC(=O)CSc2ccccc2)c1 | -19.7% (inactive) |  |
| NC(=O)NC(=O)C(OC(=O)CCNS(=O)(=O)c1ccccc1)c1ccccc1 (configuration not stated) | 1.03% (inactive) |  |
| CCOC(=O)c1cc2c(nc1NC(=S)Nc1ccccc1)CC(C)(CC)OC2 (configuration not stated) | 0.397% (inactive) |  |
| COc1ccccc1-c1nc(NCCNC(C)=O)c2ccccc2n1 | 0.18% (inactive) |  |
| CC(=O)Nc1ccc(NC(=O)COC(=O)c2ccccc2C(=O)c2ccccc2)cc1 | -29.4% (inactive) |  |
| Cc1cc(=O)n2nc(N3CCCC(C(=O)NCc4ccc(Cl)cc4)C3)sc2n1 (configuration not stated) | -8.25% (inactive) |  |
| O=c1c2ccccc2nc2n1C(CSCc1cccc(C(F)(F)F)c1)CS2 (configuration not stated) |  | 3.66 µM (active) |
| CN1OC[C@@H]2CN(C(=O)c3cccnc3)[C@H](c3ccc(N4CCCCC4)cc3)C[C@@H]21 | 6.47% (inactive) |  |
| Cc1cc(=O)oc2c3c(cc(OCC(=O)NCCC(=O)N[C@@H](C)C(=O)O)c12)OC(C)(C)CC3 | 0.114% (inactive) |  |
| CC(=O)N1CC(=O)N(CC(=O)Nc2ccc(Br)cc2)C1=S | -13.4% (inactive) |  |
| CCCn1c(=N)n(CC(=O)c2ccc(Cl)c(Cl)c2)c2ccccc21 |  | 10.3 µM (active) |
| C=CCN1C(=O)c2ccc(C(=O)N3CCC(C(=O)OCC)CC3)cc2C1=O | 1.36% (inactive) |  |
| Cc1cccc(C)c1NC(=O)CCS(=O)(=O)c1cccc2nsnc12 | -2.61% (inactive) |  |
| CC(C)Nc1nnc(SC(C)C(=O)N(C)C2CCCCC2)s1 (configuration not stated) | -9.32% (inactive) |  |
| COC(=O)Nc1nc2ccc(Sc3ccccc3)cc2[nH]1 |  | 651 nM (active) and 360 nM (active) and 517 nM (active) |
| CCOC(=O)/C(C#N)=C/c1cn(CCC(=O)O)nc1-c1ccc(Br)cc1 | -3.43% (inactive) |  |
| COc1cccc(Nc2ncccc2C(=O)O)c1 | -0.267% (inactive) |  |

| Structure (SMILES) | activity change, negative = growth inhibition | Potency |
| --- | --- | --- |
| COc1ccc(C2Nc3ccc(NC(=O)COC(C)=O)cc3C(=O)N2Cc2ccccc2)cc1COc1ccc(NC(C)=O)cc1 (configuration not stated) |  | 17.8 µM (active) |
| NC(=O)C1(N2CCCC2)CCN(Cc2ccccc2)CC1 | -5.42% (inactive) |  |
| NC(=O)Cn1cc(/C=N\NS(=O)(=O)c2ccccc2)c2ccccc21 | -4.65% (inactive) |  |
| Cc1ccc(SCCC(=O)NC(C(C)C)C(C)C)cc1 | -19.8% (inactive) |  |
| N#CC1(NC(=O)COC(=O)CSc2ccc(F)cc2)CCCCC1 | -20.6% (inactive) |  |
| O=C(O)c1c(NC(=O)N2CCCC2)sc2c1CCCC2 | -4.88% (inactive) |  |
| COc1ccc(N2CCN(C(=O)C3CCN(C(=O)c4ccccc4Cl)CC3)CC2)cc1 | -14.8% (inactive) |  |
| N#CC1(C#N)C(C(=O)C23CC4CC(CC(C4)C2)C3)C12CCOCC2 (configuration not stated) | -6.84% (inactive) |  |
| O=C(NCc1ccc(Cl)cc1)NCc1ccc(Cl)cc1 | -7.05% (inactive) |  |
| COc1ccccc1CC(NC(C)=O)C(=O)NC1CCN(C(=O)Nc2ccccc2Cl)CC1 (configuration not stated) | -0.748% (inactive) |  |
| Nc1ncnc2c1ncn2[C@@H]1O[C@H](CNCc2cccn2-c2nccs2)[C@@H](O)[C@H]1O | -14.9% (inactive) |  |
| O=C(NCc1cccnc1)Nc1ccccc1F | -2.51% (inactive) |  |
| O=C(O)C1CC=C(Cl)CC1C(=O)NCc1ccccc1 (configuration not stated) | -22% (inactive) |  |
| CCOC(=O)c1sc(=S)n(-c2cccc(OC)c2)c1N |  | 35.5 µM (active) |
| CCN(C(=O)COC(=O)Cc1c(F)cccc1Cl)c1c(N)n(Cc2ccccc2)c(=O)[nH]c1=O | 1.95% (inactive) |  |
| Cc1ccc(-c2noc(CSc3nnc(-c4cccs4)n3C)n2)cc1 | -25.9% (inactive) |  |
| CC(C)CCNC(=O)C(C)N(C(=O)Cn1nnc(-c2ccc(F)cc2)n1)C1CCCC1 (configuration not stated) | -27.3% (inactive) |  |
| C[N+]1(CC(O)COc2ccccc2)CCN(C(=O)c2ccc([N+](=O)[O-])cc2)CC1 (configuration not stated) | 6.42% (inactive) |  |
| O=C(COc1ccc([N+](=O)[O-])cc1Cl)Nc1ccc2[nH]c(=O)[nH]c2c1 | -23% (inactive) |  |

| Structure (SMILES) | activity change, negative = growth inhibition | Potency |
| --- | --- | --- |
| O=C(C[C@@H]1C/C=C\CCC(=O)OC[C@@H]2CCCN2C1=O)NCCO | 0.104% (inactive) |  |
| COc1ccccc1CN1CCC(CNC(=O)c2cnn(-c3ccccc3Cl)c2C2CCN(C(=O)OC(C)(C)C)CC2)CC1 |  | 8.2 µM (active) |
| Cn1c(SCC(=O)N2CCCc3ccccc32)nc2ccccc2c1=O |  | 7.31 µM (active) |
| NC(CSC1(c2ccccc2)c2ccccc2-c2ccccc21)C(=O)O (configuration not stated) | -18.1% (inactive) |  |
| OC(CN1C2=NCCCN2c2ccccc21)c1ccc(Br)cc1 (configuration not stated) | -29.8% (inactive) |  |
| CCOc1ccc(CCNC(=O)CSc2cc(=O)n(C)c3ccc(Cl)cc23)cc1OCC |  | 18.4 µM (active) |
| CCOC(=O)CN(C(=O)COc1nc(-c2ccccc2)cc(C)c1C#N)c1ccc(F)cc1 | -24.9% (inactive) |  |
| COc1ccc(S(=O)(=O)N(C)CC(=O)N2CCCC2)cc1 | 2.13% (inactive) |  |
| Cc1nc2ccc(C(=O)O)cc2[nH]1 | 3.42% (inactive) |  |
| CC(=O)O[C@]1(C(C)=O)CC[C@H]2[C@@H]3C=C(C)C4=CC(=O)CC[C@]4(C)[C@H]3CC[C@@]21C | -0.106% [at 21.1 µM] (inactive) |  |
| O=C1/C(=C/c2cccs2)SC(=S)N1C1CCS(=O)(=O)C1 (configuration not stated) |  | 14.6 µM (active) |
| Nc1nonc1-n1nnc(C(=O)N/N=C\c2ccncc2)c1CN1CCCCC1 | 2.3% (inactive) |  |
| CCOc1ccc2c(=O)c(-c3ccc4c(c3)OCCCO4)c(C)oc2c1 |  | 18.4 µM (active) |
| CN1CCN(CC(=O)Nc2cccc([N+](=O)[O-])c2)CC1 | 7.3% (inactive) |  |
| CCC(c1nnnn1C1CCCC1)N(Cc1cccs1)Cc1cc2cccc(C)c2[nH]c1=O (configuration not stated) |  | 20.6 µM (active) |
| NC(=S)N/N=C/c1coc2cc(Cl)ccc2c1=O | -8.57% (inactive) |  |
| COCCn1c(CCC(=O)Nc2cc(C)ccc2C)nc2cccnc21 | -9.25% (inactive) |  |
| CCCC1OC23CCCCC2C(C#N)(C#N)C1(C#N)C(=N)O3 (configuration not stated) |  | 5.8 µM (active) |
| Cc1ccc(NC(=O)/C(=C\c2ccccc2)NC(=O)c2ccco2)cc1 | 19.2% (inactive) |  |
